An excerpt weighted towards active compounds, which were near 2.4% of everything screened.
PKD1 inh: inhibitors of human PKD1 kinase, biochemical, fluorescence polarization. 0.056% of 200,000 active. inhibition, % (no concentration beside the values). Serine/threonine-protein kinase D1 (Homo sapiens), Q15139. PKD1 kinase fluorescence polarization assay. AID 797, 2007; in the data active = inhibition above about 50%
Target sequence (Q15139 whole entry, looked up): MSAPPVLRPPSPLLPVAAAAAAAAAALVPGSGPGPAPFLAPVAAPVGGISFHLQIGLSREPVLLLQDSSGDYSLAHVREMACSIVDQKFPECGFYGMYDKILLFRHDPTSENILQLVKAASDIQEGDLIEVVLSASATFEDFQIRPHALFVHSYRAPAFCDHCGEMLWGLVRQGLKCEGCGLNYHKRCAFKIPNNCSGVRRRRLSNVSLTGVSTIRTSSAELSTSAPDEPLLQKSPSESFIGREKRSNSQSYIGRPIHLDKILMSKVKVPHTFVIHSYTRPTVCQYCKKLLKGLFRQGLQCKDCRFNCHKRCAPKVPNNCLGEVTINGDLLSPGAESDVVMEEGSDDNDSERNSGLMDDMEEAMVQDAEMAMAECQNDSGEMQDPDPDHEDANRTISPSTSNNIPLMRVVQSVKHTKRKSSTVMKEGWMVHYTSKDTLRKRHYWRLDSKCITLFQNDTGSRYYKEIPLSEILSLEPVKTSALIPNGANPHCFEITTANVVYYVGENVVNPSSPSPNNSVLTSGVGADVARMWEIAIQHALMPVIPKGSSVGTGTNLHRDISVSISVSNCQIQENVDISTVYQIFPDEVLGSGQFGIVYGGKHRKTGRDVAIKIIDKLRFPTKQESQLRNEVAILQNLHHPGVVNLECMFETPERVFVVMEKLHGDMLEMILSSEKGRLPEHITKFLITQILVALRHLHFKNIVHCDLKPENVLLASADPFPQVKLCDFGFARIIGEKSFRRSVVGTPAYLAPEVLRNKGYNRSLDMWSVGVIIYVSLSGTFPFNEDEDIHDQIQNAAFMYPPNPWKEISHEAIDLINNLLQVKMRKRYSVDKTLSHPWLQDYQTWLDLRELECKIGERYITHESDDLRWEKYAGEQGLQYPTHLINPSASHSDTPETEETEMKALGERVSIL
PERK inh: block of dimerizer-induced PERK translation repression, primary screen, PERK inhibitor project, CHO PERK-DD cells, SEAP luminescence, HTS. Eukaryotic translation initiation factor 2-alpha kinase 3 (Homo sapiens), Q9NZJ5. CHO PERK-DD fusion, SEAP luminescence translation reporter. inhibition, % at 5.6 µM. 0.17% of 220,000 active. AID 1416, 2008;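 active = inhibition above the mean inhibition of all tested compounds plus 3 SD, set separately per screening campaign, cut at about 2.9% in these data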;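 note: PERK kinase domain activated by AP20187 dimerizer at 100 nM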
DTT redox prof: compounds producing H2O2 with reducing agent – biochemical, NIH compound library profiling, artefact control for MLSCN library redox annotation, primary screen | DTT-dependent redox cycling H2O2, phenol red/HRP absorbance; 100% = 100 µM peroxide control, 0% = buffer | activation, % at 10 µM | 0.03% of 200,000 active;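 active = activation of at least 50% relative to the plate's high and low controls in the primary single-dose screen; inactive = activation below 50%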;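 note: compound incubated with DTT at 0.8 mM final as the reducing agent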
WT yeast gro inh: growth inhibition of WT strain, primary screen, mitochondrial fusion inhibitor project, WT and mutant strains, chemical genetic. mitochondrial fusion phenotypic screen. inhibition, % at 10 µM. 2.1% of 190,000 active. AID 1362, 2008; in the data active = inhibition above about 58%; tested in S. cerevisiae
zVAD death inh: inhibitors of zVAD-triggered necroptosis, primary screen, L929 cells; L929 zVAD necroptosis rescue, ATP luminescence, 24 h; with zVAD 60 µM; viability rescue, % at 10 µM; 0.38% of 220,000 active; AID 1377, 2008;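 active = activation, scaled between plate controls, above about 75%, limit read from the data; inactive = activation under that limit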
TNF death inh: inhibitors of TNF-alpha triggered necroptosis, primary screen, cell-based, Jurkat FADD-/-, single concentration | Jurkat FADD-/- TNF necroptosis rescue, ATP luminescence, 24 h; 0 = TNF only, 100 = no-TNF cells | activation (protection from cell death), % at 10 µM | 0.068% of 220,000 active | AID 463075, 2010;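 active = activation, meaning protection from cell death, of at least 50% relative to plate controls; inactive = activation below 50%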;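 note: necroptosis triggered by 40 ng/mL TNF-alpha added together with compound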
Numbers stand for hits; 0 = inactive; - = no result given.

SMILES | PKD1 inh | PERK inh | DTT redox prof | WT yeast gro inh | zVAD death inh | TNF death inh
COc1ccc2cc(C(=O)Nc3ccc(Cl)cc3)sc(=O)c2c1OC | 0 | 0 | 0 | 0 | 0 | 0
O=C(c1ccc(Oc2ccccc2)cc1)C1CCCN(C(=O)c2cnccn2)C1 (stereo not drawn) | - | 0 | - | - | 0 | 0
O=C(Oc1cc2oc(=O)c3c(c2cc1Cl)CCCC3)c1cccs1 | 0 | 0 | 0 | 70 | 0 | 0
Cc1ccc(OCCn2c(CCNC(=O)C(C)C)nc3ccccc32)cc1 | 0 | 0 | 0 | 0 | 0 | 0
NNC(=O)/C(=N/Nc1ccccc1)S(=O)(=O)c1ccc(Cl)cc1 | 0 | 0 | 0 | 69 | - | 0
CS(=O)(=O)N(CC(=O)NCc1ccc2c(c1)OCO2)c1ccc(Cl)cc1 | 0 | 0 | 0 | 79.7 | 0 | 0
COc1ccc(CC2(C)OC(c3ccccc3)=NN2C(C)=O)cc1 (stereo not drawn) | 0 | 0 | 0 | 0 | 0 | 0
COc1ccc(C2CC(c3ccccc3)=NN2C(=O)COC(=O)C2(C)CC2(Cl)Cl)cc1 (stereo not drawn) | 0 | 0 | 0 | 72.2 | 0 | 0
CC(C)(C)n1nnnc1C(c1cccs1)N1CCCC2(CCCCC2)C1 (stereo not drawn) | 0 | 0 | 0 | 77.7 | 0 | 0
O=C(/C=C/c1c[nH]c2ccccc12)c1cccc2ccccc12 | 0 | 0 | 0 | 61.5 | 0 | 0
O=C(NCc1ccc2c(c1)OCO2)c1ccc(CSCc2ccc(Cl)cc2)o1 | 0 | 0 | 0 | 59.1 | 0 | 0
O=C(COC(=O)CNS(=O)(=O)c1ccc(F)c(F)c1F)Nc1ccc(OC(F)F)cc1 | 0 | 0 | 0 | 0 | 0 | 0
c1cc2c(cc1C1CCCCC1)c1c3n2CCN=C3CCC1 | 0 | 0 | 0 | 93.4 | 0 | 0
Cc1ccc(C(C)(C)C)c(OCCCn2ccnc2)c1 | 0 | 0 | 0 | 66 | 0 | 0
COc1cccc(OCCN2CCN(c3ncnc4c3cnn4-c3ccccc3)CC2)c1 | 0 | 0 | 0 | 59 | 0 | 0
CCc1ccc2c(c1)cc(C)c1nnc(SCC(=O)Nc3cc(OC)c(OC)cc3C(=O)O)n12 | 0 | 0 | 0 | 0 | 0 | 0
Cc1cc(C)cc(OCC(=O)NNC(=O)CN2C(=O)c3ccccc3C2=O)c1 | 0 | 0 | 0 | 0 | 0 | 0
Cc1ccc(C2CC(c3cccs3)=NN2S(=O)(=O)c2ccc(C)cc2)cc1 (stereo not drawn) | 0 | 0 | 0 | 61 | 0 | 0
S=C1NC(c2cccs2)=CC(c2ccc(Br)cc2)N1 (stereo not drawn) | 0 | 0 | 0 | 72 | 0 | 0
Cc1ccc(C(C(=O)NCc2ccco2)N(C(=O)Cc2cccs2)c2cccnc2)cc1 (stereo not drawn) | 0 | 0 | 0 | 0 | 0 | 0
CC(C)(C)OC(=O)N1CCC(c2cc(=O)n3[nH]cc(C(=O)NC4CCCC4)c3n2)CC1 | 0 | 3.2 | 0 | 0 | 0 | 0
Clc1ccccc1-c1ccc(CN2CCN(c3ccccc3)CC2)o1 | 0 | 0 | 0 | 66 | 0 | 0
O=C(O)c1ccc(CS(=O)c2cccc(C(F)(F)F)c2)o1 (stereo not drawn) | 0 | 3.7 | 0 | 0 | 0 | 0
O=S(=O)(O)c1ccc(N2N=C(c3ccccc3)CC2c2ccccc2)cc1 (stereo not drawn) | 0 | 0 | 0 | 0 | 0 | 0
O=C(CSc1nnc(-c2ccncc2)n1-c1ccc(Cl)cc1)NCc1cccs1 | 0 | 0 | 0 | 0 | 0 | 0
SMILES | PKD1 inh | PERK inh | DTT redox prof | WT yeast gro inh | zVAD death inh | TNF death inh
CCOc1ccc(Oc2c(/C=N/NC(=O)COc3ccccc3OC)c(C)nn2-c2ccccc2)cc1 | 0 | 0 | 0 | 67 | 0 | 0
Cc1ccc(N=Cc2c(O)n(-c3ccc4c(c3)OCO4)c(=O)c3ccccc23)cc1 | 0 | 0 | 0 | 73.0 | 0 | 0
O=C(CN1CCOCC1)Nc1ccc(Br)cn1 | 0 | 0 | 0 | 0 | 0 | 0
Cc1ccc(C(=O)N2CCN(c3ccc(NC(=O)COc4ccccc4C)cc3)CC2)cc1 | 0 | 0 | 0 | 0 | 0 | 0
CCOc1cc(-c2nc(C)c(C(C)=O)n2O)ccc1OCC(=O)Nc1cccc(C)c1 | 0 | 0 | 0 | 62 | 0 | 0
Cc1cc(C)nc(NC(=O)/C=C/c2ccc(Cl)cc2Cl)c1 | 0 | 0 | 0 | 74.2 | 0 | 0
CCN(CC)S(=O)(=O)c1cccc(NC(=O)COc2ncnc3sccc23)c1 | 0 | 0 | 0 | 0 | 0 | 0
O=C(NC(=S)Nc1ccccc1)c1cncc(C#Cc2ccccc2)c1 | - | 0 | - | - | 0 | 0
O=C(Nc1ccccc1N1CCCCC1)c1ccccc1F | 0 | 0 | 0 | 81 | 0 | 0
Fc1cccc(Cn2cc(C(=S)N3CCCCC3)c3ccccc32)c1 | 0 | 0 | 0 | 75.8 | 0 | 0
CCOC(=O)COc1ccc2ccccc2c1/C=C/[N+](=O)[O-] | 0 | 0 | 0 | 86 | 0 | 0
COC(=O)c1c(NC(=O)c2nc3nc(C)cc(C(F)F)n3n2)sc2c1CCC2 | 0 | 0 | 0 | 60 | 0 | 0
Cc1ccc2c(c1)c(-c1ccccc1)nc1nnnn12 | 0 | 0 | 0 | 0 | 0 | 0
CC(C)C[C@H](NC(=O)c1nc[nH]c1C(=O)N(C)Cc1ccccc1)C(=O)OC(C)(C)C | 0 | 0 | 0 | 0 | 0 | 0
Cc1nn(-c2ccccc2)c(C)c1NC(=O)COc1ccc(Br)cc1Cl | 0 | 0 | 0 | 0 | 0 | 0
S=C(NCC1CCCCC1)Nc1cccnc1 | 0 | 0 | 0 | 0 | 0 | 0
CC(=O)N(Cc1ccc(F)cc1)c1cccc(C)c1C | 0 | 0 | 0 | 0 | 0 | 0
CCCOC(=O)CN1C(=O)c2ccccc2C1=O | 0 | 0 | 0 | 79.5 | 0 | 0
Nc1nc(CSc2nc3ccccc3s2)nc(Nc2ccccc2)n1 | 0 | 0 | 0 | 0 | 0 | 0
Cc1nn(Cc2c(F)cccc2Cl)c(C)c1[N+](=O)[O-] | 0 | 0 | 0 | 0 | 0 | 76.3
Cc1cccc(NC(=O)CN2C(=O)S/C(=C\c3ccccn3)C2=O)c1 | 0 | 0 | 0 | 0 | 0 | 0
Cc1cc(=O)[nH]c(N/N=C/c2cccs2)n1 | 0 | 0 | 0 | 0 | 0 | 0
CSc1nc(Oc2ccc(C)cc2)cc(C(F)(F)F)n1 | 0 | 3.6 | 0 | 0 | 0 | 0
COc1cc(CNn2cn[nH]c2=S)cc(Br)c1OCc1ccccc1F | 0 | 0 | 0 | 72 | 0 | 0
CS(=O)(=O)N1CCN(c2ccnc3cc(Cl)ccc23)CC1 | 0 | 0 | 0 | 0 | 0 | 0
O=C(NCCc1ccc(Cl)cc1)c1ncn[nH]1 | 0 | 0 | 0 | 90.9 | 0 | 0
CCN1C(=O)/C(=C\c2ccc3c(c2)OCO3)C(C(=O)OC)=C1C | 0 | 0 | 0 | 0 | 0 | 0
O=C(Nc1ccccn1)c1ccco1 | 0 | 0 | 0 | 70 | 0 | 0
Cc1cc(C)nc(Nc2n[nH]c(-c3ccc(N)cc3)n2)n1 | 0 | 0 | 0 | 59.6 | 0 | 0
